From PMC7819943, “Rice protein-binding microarrays: a tool to detect cis-acting elements near promoter regions in rice”
The full ranking holds about 39,000 sequences; the median of “fluorescence intensity (a.u.)” is about 4,300, and the highest 2% start at about 39,000. The entries come from a sample that favours the highest values as a whole.

Each sequence was assayed against T1, OsSMF1 (Oryza sativa, UniProt Q6ZLB0 1-436) (assay: protein-binding microarray (RPBM); PBS, 2% BSA, 51.3 ng/ul salmon testes DNA, 50 uM zinc acetate, 200 nM TF, 25 C, 1 h; high values mean tight binding). Conditions: protein: recombinant; tags: N-terminal polyhistidine and DsRed monomer fusion (pET32a); chain copies: 2; label: CyDye5-dUTP incorporated in the synthesized complementary strand; 3' TTTTT single-stranded linker to array surface; dsDNA, one strand shown.
T1 sequence: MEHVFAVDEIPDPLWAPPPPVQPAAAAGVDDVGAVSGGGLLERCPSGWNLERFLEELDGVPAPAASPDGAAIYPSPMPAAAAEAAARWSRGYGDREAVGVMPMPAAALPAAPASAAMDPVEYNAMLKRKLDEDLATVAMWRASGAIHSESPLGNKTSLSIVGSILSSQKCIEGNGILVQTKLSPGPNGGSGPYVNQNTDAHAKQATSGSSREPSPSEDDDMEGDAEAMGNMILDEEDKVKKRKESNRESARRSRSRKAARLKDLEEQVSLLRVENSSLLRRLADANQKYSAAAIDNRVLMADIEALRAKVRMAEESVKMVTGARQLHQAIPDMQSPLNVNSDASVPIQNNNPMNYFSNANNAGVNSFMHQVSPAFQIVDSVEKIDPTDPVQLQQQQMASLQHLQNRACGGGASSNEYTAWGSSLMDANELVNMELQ
Outline: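 Transcription factors, each fused N-terminally to a polyhistidine tag and DsRed, were expressed in E. coli BL21-CodonPlus and purified on Ni–NTA. A custom Agilent array was made double-stranded by primer extension with Cy5-dUTP and blocked with 2% BSA. It was incubated with 200 nM protein in PBS, 2% BSA, salmon testes DNA and 50 µM zinc acetate at 25 °C for 1 h, then washed. The binding signal is per-feature fluorescence intensity (arbitrary units) read on an Axon 4000B scanner.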

Sequence | binding signal
TAGTCCTCCTTGGCTACGGTGTCATAGATCGAGGCCTCCGCGGAGTCACCTAGTGCAG | 50200 fluorescence intensity (a.u.)
ATCCGGTTTTATCCGACGTGGCGGCTGAGTCGGCGCGGGACGGAGTCACCTAGTGCAG | 30700 fluorescence intensity (a.u.)
CGAGAGGTACCGCGCGCTGCCGGCGGAGAAGCGGGCGAGGCGGAGTCACCTAGTGCAG | 41500 fluorescence intensity (a.u.)
GCGTCACGTTCCTGTCGGCGGCGGCCAACGTGGCCCGCGTCGGAGTCACCTAGTGCAG | 15200 fluorescence intensity (a.u.)
CCAAACTAAGAGTGTTCAAGGGGAGGGGAAAAGAGAAGATCGGAGTCACCTAGTGCAG | 3660 fluorescence intensity (a.u.)
GGCAGCTTGGTGCGGGAGAGAGGCGGCGGCGAAGGGGAGACGGAGTCACCTAGTGCAG | 41900 fluorescence intensity (a.u.)
CATGGATAGGATAATCGTAACAATTATCTAGACAGTGATGCGGAGTCACCTAGTGCAG | 3140 fluorescence intensity (a.u.)
GGGAGGAAGAAGAAAGGGAGAGAGAGGGGATGACATGTGGCGGAGTCACCTAGTGCAG | 5680 fluorescence intensity (a.u.)
CTTGCCGTCGAAGCGAAGGAACCGCCACCCGACGTCAGCTCGGAGTCACCTAGTGCAG | 5050 fluorescence intensity (a.u.)
GCTACTAAGGAGTACTACAATATTGCATCATCGTCATCATCGGAGTCACCTAGTGCAG | 6340 fluorescence intensity (a.u.)
TTTAGTAGTTTGAAAAGCATACGCGCGGAAACCGAGCAAGCGGAGTCACCTAGTGCAG | 3190 fluorescence intensity (a.u.)
GCCGGCGTCGCCGTCGGGGATGCACCTCGGCGCGTCCGTCCGGAGTCACCTAGTGCAG | 3550 fluorescence intensity (a.u.)
ACTGGCCGTGACGCATTTCAACCTCTTGATCTGAACTGCCCGGAGTCACCTAGTGCAG | 3620 fluorescence intensity (a.u.)
GGCGGAGACGCGGGCGTGGCTCGGCGGCCTGCTAGTGTGACGGAGTCACCTAGTGCAG | 3340 fluorescence intensity (a.u.)
TGGTGTGTAATTTGTGCAAATTCTAAGCAAATGCAAATTGCGGAGTCACCTAGTGCAG | 17200 fluorescence intensity (a.u.)
GTAATAATAGATTATATTCAATTAATTAATTATTTATTATCGGAGTCACCTAGTGCAG | 17400 fluorescence intensity (a.u.)
CGTACTCATCTCCTACACATCATCTCCAATTAATCTAATTCGGAGTCACCTAGTGCAG | 3180 fluorescence intensity (a.u.)
GGTTGAAGTTAATACGTGCCAAATCTATAACTTTATTCCGCGGAGTCACCTAGTGCAG | 3300 fluorescence intensity (a.u.)
ATACGGCACCATTTACGTGTATATGTGTCGTACATGCATACGGAGTCACCTAGTGCAG | 3470 fluorescence intensity (a.u.)
TGGCGCGACTGCTCGGGTCACCATAAATACGGGTAGGTGGCGGAGTCACCTAGTGCAG | 3940 fluorescence intensity (a.u.)
CCACGCTAAAATTGGAAGTTTGACTAAAATTAGAAGTTTACGGAGTCACCTAGTGCAG | 60200 fluorescence intensity (a.u.)

Sequence | binding signal
CTTCAGTCCTCGGCCCATTCTCCCTTCCTTTCAGCTGGCTCGGAGTCACCTAGTGCAG | 45600 fluorescence intensity (a.u.)
ATTAGATTTACCGCAAACAATGACGTCCTCCCTGCCTGGACGGAGTCACCTAGTGCAG | 4900 fluorescence intensity (a.u.)
CGGAGGGAGTATAAAAGAACAATACTTCTATAAATTTTGTCGGAGTCACCTAGTGCAG | 40300 fluorescence intensity (a.u.)
TGTAAACATCCCATACTGGCTCTTACGCAAAACTTTCACCCGGAGTCACCTAGTGCAG | 54100 fluorescence intensity (a.u.)
TGTGGTGTGTGTGTGGCTGAAACCGCGAGGCCGCCGCGAGCGGAGTCACCTAGTGCAG | 3440 fluorescence intensity (a.u.)
TACATTTCTTTGACAAAACTTTTATAACCAGCTGATGTGGCGGAGTCACCTAGTGCAG | 11400 fluorescence intensity (a.u.)
CGTGTTCGATTCCGCTGCTATCCACGTCGCTACGCGCCACCGGAGTCACCTAGTGCAG | 7020 fluorescence intensity (a.u.)
AGTGTCAGTACACACACTAGCTTCTCTCACCGGCTCTCCGCGGAGTCACCTAGTGCAG | 3210 fluorescence intensity (a.u.)
GCCACGTGGGATGAAGCCTAAGTCAACATCGCCACGTCAGCGGAGTCACCTAGTGCAG | 43200 fluorescence intensity (a.u.)
CGCTCCGTCAGCCACGTAGACGCTACGTCGGCCAAAACCGCGGAGTCACCTAGTGCAG | 14900 fluorescence intensity (a.u.)
GCGAACACTGAGGTGTTGACGTTGCGCTCCGCCTCGCTGTCGGAGTCACCTAGTGCAG | 3840 fluorescence intensity (a.u.)
CGCAGCCCGAGCCCGCCGTATTCCACGTCGACGCTGTCGTCGGAGTCACCTAGTGCAG | 5720 fluorescence intensity (a.u.)
ATATATTGACAAGGCAATGACATAGATAGCTAGACATATCCGGAGTCACCTAGTGCAG | 3190 fluorescence intensity (a.u.)
TCCACCACCGCCTGCCTCCATCCACCTCCACTGCAACCTCCGGAGTCACCTAGTGCAG | 3670 fluorescence intensity (a.u.)
AAACTGGCAAACGCGTCACATGAGTTTTACCTACCAATGTCGGAGTCACCTAGTGCAG | 3230 fluorescence intensity (a.u.)
GATAAATATAGGAATGTTTATAATACTAAATTAATTTAATCGGAGTCACCTAGTGCAG | 28300 fluorescence intensity (a.u.)
TTGGACAAATCATTTGGCAAAATTTCAAAGTTTTGAATCTCGGAGTCACCTAGTGCAG | 28600 fluorescence intensity (a.u.)
CAACATGCACGTACTACGTGTGCTTGCATTGCATGCATGCCGGAGTCACCTAGTGCAG | 4450 fluorescence intensity (a.u.)
TCCGCCGCCTCGGTCGGCTCACGCGTCCATGTCCATCCCGCGGAGTCACCTAGTGCAG | 3600 fluorescence intensity (a.u.)
TTTGCCACTGTCCTACTAGATCTTGGTCTTATTTGAGAAGCGGAGTCACCTAGTGCAG | 3550 fluorescence intensity (a.u.)
ATGGCGCGCCGCCACGTCACCCCGACTCGCCACGTCAGCACGGAGTCACCTAGTGCAG | 65500 fluorescence intensity (a.u.)
